The text below walks through data of PubChem BioAssay (EPA / NIEHS).

Holding throughout (details): mRNA level, 48 h; actives raise or lower the signal
Read-out in one experiment: MYC, MYC (gene 4609)
Description: LTEA_HepaRG_MYC: Life Technologies and Expression Analysis (LTEA) Assay for MYC using HepaRG (AID 2283518). A digest of the protocol:
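HepaRG, ~100,000 cells/well, collagen I; 48 h plating; serum-free induction medium; 48 h dosing, duplicate, 100 uM top, half-log, 0.5% DMSO; total RNA → qRT-PCR MYC; gain/loss fit vs DMSO.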

Read-out in experiment [1]: Paternally Expressed 10 (PEG10), PEG10 (gene 23089)
Description: LTEA_HepaRG_PEG10: Life Technologies and Expression Analysis (LTEA) Assay for Paternally Expressed 10 (PEG10) using HepaRG (AID 2283520). The gist of the method: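 HepaRG, 48 h post-plating → serum-free induction medium → 48 h chemical exposure (duplicate, 8-pt, max 100 uM, half-log, 0.5% DMSO) → lysis in RLT → TaqMan qRT-PCR for PEG10, ACTB/GAPDH/POLR2A normalisation.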

Read-out in experiment [2]: Protein phosphatase 2A (PPP2R4), PTPA (gene 5524)
Put plainly: LTEA_HepaRG_PPP2R4: Life Technologies and Expression Analysis (LTEA) Assay for Protein phosphatase 2A (PPP2R4) using HepaRG (AID 2283522). The gist of the method:
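Readout is PPP2R4 transcript level by microfluidic qRT-PCR after 48 h chemical treatment of human HepaRG liver cells. Concentrations spanned 100 uM downward in half-log steps; gain or loss of signal was fitted relative to DMSO.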

Read-out in experiment [3]: Phosphatase and tensin (PTEN), PTEN (gene 5728)
Put plainly: LTEA_HepaRG_PTEN: Life Technologies and Expression Analysis (LTEA) Assay for Phosphatase and tensin (PTEN) using HepaRG (AID 2283523). The gist of the method: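 Read-out is PTEN transcript level by multiplexed TaqMan qRT-PCR after 48 h chemical treatment of human HepaRG cultures in serum-free induction medium. Concentrations spanned 100 uM downward in half-log steps, 0.5% DMSO throughout; activity fitted in both directions against vehicle.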

Read-out in experiment [4]: solute carrier (SLC22A1), SLC22A1 (gene 6580)
Description: LTEA_HepaRG_SLC22A1: Life Technologies and Expression Analysis (LTEA) Assay for solute carrier (SLC22A1) using HepaRG (AID 2283524). The gist of the method:
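HepaRG (human liver line), 48 h dosing in serum-free induction medium; 8 conc., half-log down from 100 uM, 0.5% DMSO vehicle, duplicates. Endpoint: SLC22A1 mRNA, qRT-PCR, housekeeping-normalized; gain/loss fit vs DMSO.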

Read-out in experiment [5]: Pyruvate Dehydrogenase Kinase 4 (PDK4), PDK4 (gene 5166)
Description: LTEA_HepaRG_PDK4: Life Technologies and Expression Analysis (LTEA) Assay for Pyruvate Dehydrogenase Kinase 4 (PDK4) using HepaRG (AID 2283525). The gist of the method: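 In this multiplexed human HepaRG expression assay, cells are treated 48 h with test chemicals across an eight-point range starting at 100 uM. PDK4 mRNA changes, normalized to ACTB/GAPDH/POLR2A, are fitted in both directions relative to vehicle.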

Read-out in experiment [6]: NAD(P)H dehydrogenase [quinone] 1 (NQO1), NQO1 (gene 1728)
Put plainly: LTEA_HepaRG_NQO1: Life Technologies and Expression Analysis (LTEA) Assay for NAD(P)H dehydrogenase [quinone] 1 (NQO1) using HepaRG (AID 2283526). A digest of the protocol: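 HepaRG, 48 h post-plating → serum-free induction medium → test chemical 48 h (duplicate, 100 uM top, half-log x8, 0.5% DMSO) → RNA isolation → qRT-PCR, ACTB/GAPDH/POLR2A normalization; bidirectional curve fit vs DMSO baseline.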

Read-out in experiment [7]: Nuclear factor erythroid 2-related factor 2 (Homo sapiens) (UniProt Q16236)
Description: LTEA_HepaRG_NFE2L2: Life Technologies and Expression Analysis (LTEA) Assay for Nuclear factor erythroid 2-related factor 2 (NFE2L2) Transcription Factor using HepaRG (AID 2283527). The gist of the method:
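Transcript level of NFE2L2 is the read-out, measured by microfluidic TaqMan qRT-PCR and normalized to three housekeeping genes. Human HepaRG cultures received test chemical for 48 h at up to 100 uM in half-log steps. Gain or loss of signal is fitted relative to 0.5% DMSO.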

Read-out in experiment [8]: succinate dehydrogenase complex iron sulfur subunit B (SDHB), SDHB (gene 6390)
Description: LTEA_HepaRG_SDHB: Life Technologies and Expression Analysis (LTEA) Assay for succinate dehydrogenase complex iron sulfur subunit B (SDHB) using HepaRG (AID 2283528). A digest of the protocol:
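SDHB transcript level read by TaqMan qRT-PCR, housekeeping-normalised (ACTB, GAPDH, POLR2A), after 48 h chemical treatment of plated HepaRG cells; eight concentrations top 100 uM, half-log steps, 0.5% DMSO, duplicates; fitted both directions against DMSO.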

Read-out in experiment [9]: Signal transducer and activator of transcription 3 (Homo sapiens) (UniProt P40763)
Put plainly: LTEA_HepaRG_STAT3: Life Technologies and Expression Analysis (LTEA) Assay for Signal transducer and activator of transcription (STAT3) using HepaRG (AID 2283529). The gist of the method: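 Read-out is STAT3 mRNA level by qRT-PCR, normalized to three housekeeping genes, in human HepaRG liver cells treated for 48 h. Concentrations ran from 100 uM downward in half-log steps; curves were fitted for gain or loss relative to 0.5% DMSO.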

Read-out in experiment [10]: solute carrier (SLCO1B1), SLCO1B1 (gene 10599)
Description: LTEA_HepaRG_SLCO1B1: Life Technologies and Expression Analysis (LTEA) Assay for solute carrier (SLCO1B1) using HepaRG (AID 2283530). A digest of the protocol: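 HepaRG, serum-free induction medium, 48 h dosing, 8-pt half-log from 100 uM, 0.5% DMSO vehicle, duplicates. Readout: SLCO1B1 mRNA, qRT-PCR, ACTB/GAPDH/POLR2A normalization; up or down fit vs DMSO.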

Read-out in experiment [11]: sulfotransferase 2A1 (SULT2A1), SULT2A1 (gene 6822)
Put plainly: LTEA_HepaRG_SULT2A1: Life Technologies and Expression Analysis (LTEA) Assay for sulfotransferase 2A1 (SULT2A1) using HepaRG (AID 2283531). The gist of the method:
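Transcript levels of SULT2A1, quantified by qRT-PCR and normalized to three housekeeping genes, serve as the readout. Human HepaRG cultures receive test chemicals for 48 h at up to 100 uM in half-log steps, with 0.5% DMSO vehicle.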

Read-out in experiment [12]: Transforming Growth Factor (TGFA), TGFA (gene 7039)
Description: LTEA_HepaRG_TGFA: Life Technologies and Expression Analysis (LTEA) Assay for Transforming Growth Factor (TGFA) using HepaRG (AID 2283532). The gist of the method: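 HepaRG (human liver line), 48 h exposure, 8 conc. half-log down from 100 uM, 0.5% DMSO vehicle, duplicates; serum-free induction medium. TGFA mRNA by TaqMan qRT-PCR, ACTB/GAPDH/POLR2A normalization; gain/loss fit vs DMSO.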

Read-out in experiment [13]: Transforming Growth Factor (TGFB1), TGFB1 (gene 7040)
Description: LTEA_HepaRG_TGFB1: Life Technologies and Expression Analysis (LTEA) Assay for Transforming Growth Factor (TGFB1) Transporter using HepaRG (AID 2283533). A digest of the protocol:
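HepaRG, 48 h post-plating, switched to serum-free induction medium; chemicals 100 uM top, half-log, 8 pts, 0.5% DMSO, dup; 48 h exposure; RNA → Fluidigm TaqMan qRT-PCR; norm ACTB/GAPDH/POLR2A; bidirectional fit vs DMSO.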

Read-out in experiment [14]: Tumor necrosis factor receptor 1 (TNFRSF1A), TNFRSF1A (gene 7132)
Description: LTEA_HepaRG_TNFRSF1A: Life Technologies and Expression Analysis (LTEA) Assay for Tumor necrosis factor receptor 1 (TNFRSF1A) using HepaRG (AID 2283535). The gist of the method:
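Read-out is TNFRSF1A transcript level by TaqMan qRT-PCR, normalized to three housekeeping genes, scored as gain or loss of signal versus 0.5% DMSO. Human HepaRG cells received test chemicals for 48 h at up to 100 uM (half-log series).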

Read-out in experiment [15]: Thyroid Hormone Responsive (THRSP), THRSP (gene 7069)
Put plainly: LTEA_HepaRG_THRSP: Life Technologies and Expression Analysis (LTEA) Assay for Thyroid Hormone Responsive (THRSP) using HepaRG (AID 2283536). A digest of the protocol:
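mRNA induction or loss relative to 0.5% DMSO vehicle was fitted bidirectionally across an eight-point curve whose highest exposure was 100 uM. Human HepaRG liver cells received chemicals in duplicate over 48 h before RNA extraction.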

Read-out in experiment [16]: Nuclear factor NF-kappa-B p105 subunit (Homo sapiens) (UniProt P19838)
Put plainly: LTEA_HepaRG_NFKB1: Life Technologies and Expression Analysis (LTEA) Assay for Nuclear Factor Kappa B Subunit 1 (NFKB1) using HepaRG (AID 2283521).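 Note: differentiated human HepaRG liver cells in serum-free induction medium.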 The gist of the method:
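NFKB1 transcript was measured by TaqMan qRT-PCR on Fluidigm arrays, normalised to three housekeeping genes and fitted in both directions against 0.5% DMSO. HepaRG cells were dosed in duplicate for 48 h in serum-free induction medium, eight half-log steps from 100 uM.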

Read-out in another experiment: TIMP1, TIMP1 (gene 7076)
Description: LTEA_HepaRG_TIMP1: Life Technologies and Expression Analysis (LTEA) Assay for TIMP1 using HepaRG (AID 2283534).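 Note: TaqMan qRT-PCR signal normalized to ACTB GAPDH and POLR2A housekeeping genes.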 A digest of the protocol:
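Readout is TIMP1 mRNA level measured by qRT-PCR and normalized to three housekeeping genes. Human HepaRG cells were treated for 48 h in duplicate at eight concentrations up to 100 uM (0.5% DMSO); gain or loss fitted against DMSO.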

Read-out in experiment [17]: Cellular tumor antigen p53 (Homo sapiens) (UniProt P04637)
Description: LTEA_HepaRG_TP53: Life Technologies and Expression Analysis (LTEA) Assay for Tumor Protein P53 (TP53) using HepaRG (AID 2283537). A digest of the protocol:
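TP53 transcript measured by qRT-PCR, normalized to three housekeeping genes, after 48 h treatment of human HepaRG cultures with chemicals from 100 uM downward in half-log steps (0.5% DMSO vehicle, serum-free induction medium). Up- or down-regulation fitted against DMSO.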

Molecules are shown by their SMILES. Active and inactive are the calls of the source. Rule for the calls: active = hit-call score of the fitted dose curve at least 0.9, where 1 is the maximum; inactive = score below 0.9.

Sequence of Signal transducer and activator of transcription 3 (Homo sapiens) (P40763 whole entry, looked up): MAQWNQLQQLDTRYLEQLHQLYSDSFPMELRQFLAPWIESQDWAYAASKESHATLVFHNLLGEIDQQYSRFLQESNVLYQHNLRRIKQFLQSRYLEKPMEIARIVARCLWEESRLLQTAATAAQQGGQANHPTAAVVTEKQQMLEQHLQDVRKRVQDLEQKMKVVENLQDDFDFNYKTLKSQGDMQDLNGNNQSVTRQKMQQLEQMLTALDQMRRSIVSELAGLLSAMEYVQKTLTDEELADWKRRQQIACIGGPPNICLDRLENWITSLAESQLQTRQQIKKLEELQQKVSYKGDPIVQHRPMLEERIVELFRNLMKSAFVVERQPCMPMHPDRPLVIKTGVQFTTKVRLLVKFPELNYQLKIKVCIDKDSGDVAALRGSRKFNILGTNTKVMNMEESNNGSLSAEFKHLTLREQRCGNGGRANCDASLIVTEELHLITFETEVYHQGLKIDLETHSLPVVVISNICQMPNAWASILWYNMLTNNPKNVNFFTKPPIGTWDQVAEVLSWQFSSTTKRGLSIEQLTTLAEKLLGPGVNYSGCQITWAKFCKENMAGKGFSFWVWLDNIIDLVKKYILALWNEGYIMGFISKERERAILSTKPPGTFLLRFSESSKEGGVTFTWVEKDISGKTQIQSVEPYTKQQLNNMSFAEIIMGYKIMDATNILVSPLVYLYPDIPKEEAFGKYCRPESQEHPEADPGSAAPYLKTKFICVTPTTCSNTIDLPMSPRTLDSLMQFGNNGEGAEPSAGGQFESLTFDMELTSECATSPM
Sequence of Nuclear factor erythroid 2-related factor 2 (Homo sapiens) (Q16236 whole entry, looked up): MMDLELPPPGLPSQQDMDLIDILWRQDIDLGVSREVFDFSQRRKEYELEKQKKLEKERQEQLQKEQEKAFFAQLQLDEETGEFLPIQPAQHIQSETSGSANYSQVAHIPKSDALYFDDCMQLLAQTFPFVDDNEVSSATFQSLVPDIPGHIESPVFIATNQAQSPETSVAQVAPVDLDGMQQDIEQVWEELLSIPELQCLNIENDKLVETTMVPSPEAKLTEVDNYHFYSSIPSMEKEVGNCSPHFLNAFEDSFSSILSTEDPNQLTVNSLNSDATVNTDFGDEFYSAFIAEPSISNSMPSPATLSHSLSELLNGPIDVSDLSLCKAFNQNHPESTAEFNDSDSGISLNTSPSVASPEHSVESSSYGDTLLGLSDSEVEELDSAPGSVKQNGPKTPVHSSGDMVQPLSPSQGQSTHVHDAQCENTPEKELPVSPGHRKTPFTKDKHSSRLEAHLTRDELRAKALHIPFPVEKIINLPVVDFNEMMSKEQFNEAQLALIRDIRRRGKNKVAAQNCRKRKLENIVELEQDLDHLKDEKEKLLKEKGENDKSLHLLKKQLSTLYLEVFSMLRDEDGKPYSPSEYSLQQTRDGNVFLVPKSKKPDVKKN
Sequence of Nuclear factor NF-kappa-B p105 subunit (Homo sapiens) (P19838 whole entry, looked up): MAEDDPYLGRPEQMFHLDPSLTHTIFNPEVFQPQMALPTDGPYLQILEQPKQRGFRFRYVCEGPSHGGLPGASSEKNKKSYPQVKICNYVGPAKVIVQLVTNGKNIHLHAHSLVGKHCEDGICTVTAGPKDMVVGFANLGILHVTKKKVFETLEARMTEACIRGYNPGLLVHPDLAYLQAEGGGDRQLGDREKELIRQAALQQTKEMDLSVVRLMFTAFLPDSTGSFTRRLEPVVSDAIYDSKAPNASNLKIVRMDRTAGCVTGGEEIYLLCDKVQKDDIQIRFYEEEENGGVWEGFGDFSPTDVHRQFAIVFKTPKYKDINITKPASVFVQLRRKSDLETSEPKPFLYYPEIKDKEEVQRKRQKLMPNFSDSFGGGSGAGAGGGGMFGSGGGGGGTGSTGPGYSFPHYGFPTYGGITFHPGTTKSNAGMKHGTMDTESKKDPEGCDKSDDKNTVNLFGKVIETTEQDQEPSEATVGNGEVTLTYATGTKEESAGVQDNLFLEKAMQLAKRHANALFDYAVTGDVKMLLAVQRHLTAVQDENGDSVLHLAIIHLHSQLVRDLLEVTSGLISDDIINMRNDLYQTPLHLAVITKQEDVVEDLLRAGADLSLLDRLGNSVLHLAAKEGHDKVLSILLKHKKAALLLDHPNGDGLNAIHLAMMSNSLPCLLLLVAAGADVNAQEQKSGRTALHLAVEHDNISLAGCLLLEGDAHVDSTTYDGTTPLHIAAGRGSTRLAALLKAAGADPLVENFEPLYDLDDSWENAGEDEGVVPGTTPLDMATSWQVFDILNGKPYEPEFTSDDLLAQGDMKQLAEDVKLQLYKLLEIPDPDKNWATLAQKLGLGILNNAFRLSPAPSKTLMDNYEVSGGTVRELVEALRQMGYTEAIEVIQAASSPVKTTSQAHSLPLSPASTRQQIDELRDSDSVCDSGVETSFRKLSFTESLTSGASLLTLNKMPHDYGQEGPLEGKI
Sequence of Cellular tumor antigen p53 (Homo sapiens) (P04637 whole entry, looked up): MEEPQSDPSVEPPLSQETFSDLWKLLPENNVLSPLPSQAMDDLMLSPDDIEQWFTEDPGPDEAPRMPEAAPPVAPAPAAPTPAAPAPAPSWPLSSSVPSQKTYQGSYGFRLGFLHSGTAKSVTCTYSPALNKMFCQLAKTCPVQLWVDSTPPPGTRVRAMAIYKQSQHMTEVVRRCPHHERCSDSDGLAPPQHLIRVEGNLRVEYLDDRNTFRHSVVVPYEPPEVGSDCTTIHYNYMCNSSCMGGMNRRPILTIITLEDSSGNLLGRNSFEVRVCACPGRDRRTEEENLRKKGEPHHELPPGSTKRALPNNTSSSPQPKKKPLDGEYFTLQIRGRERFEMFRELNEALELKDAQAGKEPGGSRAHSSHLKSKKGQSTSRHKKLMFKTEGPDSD

Take `C/C=C/C=C/C(=O)O`: the outcome in the experiment with MYC, MYC (gene 4609) is “inactive”; in [1], “inactive”; in experiment [2], “inactive”; in experiment [3] it was “inactive”; in [4], “inactive”; in experiment [5], “inactive”. The outcome in [6], in experiment [7], in experiment [8], in experiment [9], in [10] and in experiment [11] was inactive. The compound was called inactive in experiment [12], in experiment [13], in [14] and in experiment [15].
As a reminder, the AC50 is the concentration at which the activity in the assay is half-maximal. As to `Nc1nc(=S)c2[nH]cnc2[nH]1`, the AC50 is 11.4 µM (active) with MYC, MYC (gene 4609); 7.2 µM (active) in experiment [1]; 26.6 µM (active) in [7]; 11.4 µM (active) in experiment [10]; 11.4 µM (active) in [11]; 9.18 µM (active) in experiment [15]. The compound was classed as inactive in experiment [2], in [3], in [5], in experiment [6], in experiment [8] and in experiment [9]. For the same compound, the compound was called inactive in experiment [12], in [13] and in experiment [14].
For the compound `CCCCC(CC)COP(=O)(OCC(CC)CCCC)OCC(CC)CCCC` (stereo unspecified), the outcome with MYC, MYC (gene 4609) was “inactive”; in experiment [1], “inactive”; in experiment [16] it was “inactive”; in experiment [2] it was “inactive”; in experiment [3], “inactive”; in experiment [4], “inactive”. Also, the compound was called inactive in experiment [5], in [6], in experiment [7], in experiment [9], in experiment [10] and in experiment [11]. Moreover, the outcome in experiment [12] is “inactive”; in experiment [13], “inactive”; with TIMP1, TIMP1 (gene 7076) it was “inactive”; in [14], “inactive”; in [15], “inactive”; in experiment [17] it was “inactive”.
For the compound `O=C(Oc1ccccc1)c1cccc(C(=O)Oc2ccccc2)c1`, the outcome was “inactive” in the experiment with MYC, MYC (gene 4609); “inactive” in experiment [1]; “inactive” in experiment [2]; “inactive” in [3]; “inactive” in [4]; “inactive” in experiment [5]. Further, the outcome in experiment [6], in [7], in [8], in experiment [9], in experiment [10] and in experiment [11] was inactive. In addition, the outcome in experiment [12] is “inactive”; in experiment [13] it was “inactive”; with TIMP1, TIMP1 (gene 7076) it was “inactive”; in experiment [14] it was “inactive”; in experiment [15] it was “inactive”.
